Where “and” joins values, the source holds several entries; their conditions need not be identical. Equal values may be shown once. This is part of a sample that, as a whole, favours compounds with a hit. Of some 83,000 tested, about 20% had one in any assay.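 Activity criterion: percent growth below 10, measured after cells in 96-well plates were exposed to a single compound concentration for 48 hours.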 Calls of active or inactive are those of the source.

Assay in all cases: NCI-60 one-dose screen, 48 h (100 = growth as untreated, 0 = no growth, -100 = all killed)
One experiment concerns NCI/ADR-RES ovarian. The settings on record: 10 µM.
The next experiment has as its system T-47D breast. The settings on record: 10 µM.
The next experiment deals with BT-549 breast. The settings on record: 10 µM.
For another experiment, the system named is MDA-MB-435 melanoma. The settings on record: 10 µM.
A further experiment concerns SW-620 colon. As to conditions: 10 µM.
For the next experiment, the system named is MCF7 breast. The settings on record: 10 µM unless noted.
A further experiment deals with HCT-116 colon. The settings on record: 10 µM.
The next experiment has as its system HCC-2998 colon. As to conditions: 10 µM.
The subject of the next experiment is KM12 colon. As to conditions: 10 µM.

Turning to `COc1ccc2c(ccc3oc([N+](=O)[O-])cc32)c1`, the growth was 2.89% (active) in the experiment with NCI/ADR-RES ovarian; 15.3% (inactive) with T-47D breast; -35.1% (active) in the experiment with BT-549 breast; -77% (active) in the experiment on MDA-MB-435 melanoma; 7.19% (active) with SW-620 colon; 6.64% (active) with MCF7 breast. In addition, the growth is 4.98% (active) in the experiment on HCT-116 colon, -59.3% (active) in the experiment with HCC-2998 colon and -5.99% (active) with KM12 colon.

In the case of `Cc1cc(C(C)(C)c2ccc(O)c(C)c2)ccc1O`, the growth in the experiment on NCI/ADR-RES ovarian was 88.1% (inactive); in the experiment with T-47D breast it was 81.3% (inactive); in the experiment with BT-549 breast, 108% (inactive); in the experiment with MDA-MB-435 melanoma, 80.4% (inactive); in the experiment with SW-620 colon it was 97.2% (inactive); with MCF7 breast, 119% (inactive). Also, the growth was 86.4% (inactive) with HCT-116 colon, 104% (inactive) in the experiment with HCC-2998 colon and 92.3% (inactive) in the experiment on KM12 colon.

For the molecule `O=[N+]([O-])/C=C\c1ccc2c(c1)OCO2`, the growth was 98.5% (inactive) in the experiment with NCI/ADR-RES ovarian; 75.3% (inactive) in the experiment with T-47D breast; 91.7% (inactive) in the experiment with BT-549 breast; -14.8% (active) in the experiment with MDA-MB-435 melanoma; 43.2% (inactive) with SW-620 colon; -10.9% (active) in the experiment with MCF7 breast. Further, the growth in the experiment with HCT-116 colon was -20% (active); in the experiment on HCC-2998 colon, 52.6% (inactive); with KM12 colon, 38.3% (inactive).

Consider `COc1cc(/C=C/[N+](=O)[O-])cc(OC)c1OC`, for which the growth in the experiment with NCI/ADR-RES ovarian is 27.3% (inactive); in the experiment on T-47D breast it was 13.1% (inactive); in the experiment with BT-549 breast, 40.6% (inactive); in the experiment on MDA-MB-435 melanoma it was -22.4% (active); with SW-620 colon, -50.5% (active); with MCF7 breast, 6.55% (active). Further, the growth in the experiment on HCT-116 colon is -19.2% (active); in the experiment with HCC-2998 colon it was -19.9% (active); in the experiment with KM12 colon it was 18.2% (inactive).

For the molecule `COc1cc2c(cc1OC)C13CCN4CC5=CCOC6CC(=O)N2C1C6C5CC43` (stereo unspecified), the growth with NCI/ADR-RES ovarian is 116% (inactive) and 66.9% (inactive); in the experiment with T-47D breast, 96.9% (inactive) and 109% (inactive); in the experiment with BT-549 breast, 90.3% (inactive); in the experiment with MDA-MB-435 melanoma it was 112% (inactive) and 110% (inactive); in the experiment on SW-620 colon, 115% (inactive) and 106% (inactive); in the experiment on MCF7 breast it was 94.8% (inactive) and 98.6% (inactive). The growth is 99.4% (inactive) and 102% (inactive) with HCT-116 colon; -56.9% (active) with HCC-2998 colon; 101% (inactive) and 100% (inactive) in the experiment with KM12 colon.

For `COC(=O)C1C(O)C(C)C(O)C(C)/C=C\C=C(C)C(=O)Nc2c(C)c(OC(C)=O)c3c(c2O)C(=O)C(C)=C2OCOC(=C23)C(C)=CC(C)(O)C(O)C(C)C1O` (stereo unspecified), the growth in the experiment on NCI/ADR-RES ovarian is 105% (inactive); in the experiment with T-47D breast, 100% (inactive); in the experiment on BT-549 breast, 121% (inactive); in the experiment on MDA-MB-435 melanoma it was 100% (inactive); in the experiment on SW-620 colon, 94.2% (inactive); in the experiment with MCF7 breast, 93.6% (inactive). Further, the growth with HCT-116 colon was 99.9% (inactive); in the experiment with HCC-2998 colon, 91.6% (inactive); with KM12 colon it was 102% (inactive).

For `O=C(CBr)Nc1ccccc1`, the growth with NCI/ADR-RES ovarian is 103% (inactive); in the experiment on T-47D breast, 92.6% (inactive); with BT-549 breast it was 87% (inactive); with MDA-MB-435 melanoma it was 102% (inactive); in the experiment on SW-620 colon it was 59.9% (inactive); in the experiment with MCF7 breast it was 68.6% (inactive). For the same molecule, the growth with HCT-116 colon is 84.7% (inactive); in the experiment on HCC-2998 colon, 105% (inactive); in the experiment with KM12 colon, 102% (inactive).

Regarding `CS(=N)(=O)CCC(N)C(=O)O` (stereo unspecified), the growth in the experiment with NCI/ADR-RES ovarian is 100% (inactive); in the experiment on T-47D breast, 111% (inactive); in the experiment with BT-549 breast, 99.2% (inactive); in the experiment with MDA-MB-435 melanoma, 99.8% (inactive); with SW-620 colon, 103% (inactive); with MCF7 breast, 101% (inactive). For the same molecule, the growth was 97.1% (inactive) in the experiment with HCT-116 colon, 92.7% (inactive) in the experiment with HCC-2998 colon and 115% (inactive) in the experiment on KM12 colon.

On to `Cc1ccc(NC(=O)CBr)cc1`, for which the growth with NCI/ADR-RES ovarian was 106% (inactive); with T-47D breast it was 98.5% (inactive); in the experiment with BT-549 breast, 139% (inactive); with MDA-MB-435 melanoma it was 102% (inactive); in the experiment on SW-620 colon, 92.8% (inactive); with MCF7 breast it was 93.5% (inactive). For the same molecule, the growth in the experiment with HCT-116 colon is 106% (inactive); in the experiment with HCC-2998 colon, 113% (inactive); with KM12 colon, 109% (inactive).

As to `O=C(O)c1cc(Cc2ccc(O)c(C(=O)O)c2)ccc1O` (tested in a mixture with another compound), the growth in the experiment on NCI/ADR-RES ovarian is 75.7% (inactive); in the experiment on T-47D breast it was 53.1% (inactive); in the experiment with BT-549 breast, 73.8% (inactive); in the experiment with MDA-MB-435 melanoma, 72.7% (inactive); in the experiment with SW-620 colon, 64.6% (inactive); in the experiment on MCF7 breast, 46.4% (inactive). The growth in the experiment with HCT-116 colon is 45.1% (inactive); in the experiment on HCC-2998 colon, 53.9% (inactive); in the experiment with KM12 colon, 65.9% (inactive).

Take `COc1cc(/C=C(/C)[N+](=O)[O-])ccc1O`: the growth is 62.4% (inactive) and -17.5% (active) with NCI/ADR-RES ovarian; -22.6% (active) and -40.3% (active) in the experiment with T-47D breast; 79.5% (inactive) and 95.1% (inactive) in the experiment with BT-549 breast; 6.19% (active) in the experiment with MDA-MB-435 melanoma; -68% (active) and -56.1% (active) in the experiment on SW-620 colon; 9.25% (active) and 1.76% (active) in the experiment with MCF7 breast. Further, the growth in the experiment with HCT-116 colon is -56% (active) and -35.4% (active); in the experiment with HCC-2998 colon it was 30.3% (inactive) and 87.3% (inactive); in the experiment with KM12 colon, 59.9% (inactive) and 41.9% (inactive).

With `O=C(CBr)Nc1ccc(Cl)cc1`, the growth in the experiment with NCI/ADR-RES ovarian is 94.5% (inactive); in the experiment on T-47D breast, 67.8% (inactive); with BT-549 breast, 116% (inactive); in the experiment with MDA-MB-435 melanoma, 87% (inactive); in the experiment on SW-620 colon it was 9.26% (active); with MCF7 breast, 45% (inactive). In addition, the values for the growth in the experiment with HCT-116 colon, in the experiment with HCC-2998 colon and with KM12 colon were 54.4% (inactive), 112% (inactive) and 102% (inactive), respectively.

As to `ClCc1ccc2ccccc2n1`, the growth in the experiment on NCI/ADR-RES ovarian is 98.4% (inactive); with T-47D breast, 87% (inactive); in the experiment on BT-549 breast it was 102% (inactive); in the experiment with MDA-MB-435 melanoma it was 93.9% (inactive); in the experiment on SW-620 colon, 114% (inactive); in the experiment on MCF7 breast it was 103% (inactive). Also, the values for the growth in the experiment on HCT-116 colon, in the experiment with HCC-2998 colon and in the experiment on KM12 colon were 91.1% (inactive), 105% (inactive) and 103% (inactive), respectively.

Turning to `COC12c3c(C)cc(O)c4c(=O)occ(c34)C(=O)C1C13COC(=O)c4c(O)cc(C)c(c41)C(=O)C2C3OC(C)=O` (stereo unspecified), the growth was 97.1% (inactive) in the experiment with NCI/ADR-RES ovarian; 94% (inactive) with T-47D breast; 96.2% (inactive) in the experiment on BT-549 breast; 173% (inactive) in the experiment on MDA-MB-435 melanoma; 99.7% (inactive) with SW-620 colon; 89.5% (inactive) in the experiment on MCF7 breast. In addition, the growth is 99.1% (inactive) in the experiment on HCT-116 colon, 97.3% (inactive) in the experiment with HCC-2998 colon and 103% (inactive) with KM12 colon.

Values taken from PubChem BioAssay (NCI).
